Results published in the supplement of paper PMC11732987, “Enantioselective OTUD7B fragment discovery through chemoproteomics screening and high-throughput optimisation” (Communications Chemistry, 2025).

How the values were obtained:
Experiment in all cases: log2 ratio of Biotin-Ahx-Ub-VS probe labelling (fragment/DMSO); higher = less target engagement (more negative = stronger competition), active = hit call of the paper (q ≤ 0.05, log2 ratio ≤ -1)
Details in all cases: compound concentration: 200 uM; treatment time: 3 h
USP34 = USP34 (UniProt Q70CQ2)
USP34, sequence (Q70CQ2 whole entry, the tested form may be a part): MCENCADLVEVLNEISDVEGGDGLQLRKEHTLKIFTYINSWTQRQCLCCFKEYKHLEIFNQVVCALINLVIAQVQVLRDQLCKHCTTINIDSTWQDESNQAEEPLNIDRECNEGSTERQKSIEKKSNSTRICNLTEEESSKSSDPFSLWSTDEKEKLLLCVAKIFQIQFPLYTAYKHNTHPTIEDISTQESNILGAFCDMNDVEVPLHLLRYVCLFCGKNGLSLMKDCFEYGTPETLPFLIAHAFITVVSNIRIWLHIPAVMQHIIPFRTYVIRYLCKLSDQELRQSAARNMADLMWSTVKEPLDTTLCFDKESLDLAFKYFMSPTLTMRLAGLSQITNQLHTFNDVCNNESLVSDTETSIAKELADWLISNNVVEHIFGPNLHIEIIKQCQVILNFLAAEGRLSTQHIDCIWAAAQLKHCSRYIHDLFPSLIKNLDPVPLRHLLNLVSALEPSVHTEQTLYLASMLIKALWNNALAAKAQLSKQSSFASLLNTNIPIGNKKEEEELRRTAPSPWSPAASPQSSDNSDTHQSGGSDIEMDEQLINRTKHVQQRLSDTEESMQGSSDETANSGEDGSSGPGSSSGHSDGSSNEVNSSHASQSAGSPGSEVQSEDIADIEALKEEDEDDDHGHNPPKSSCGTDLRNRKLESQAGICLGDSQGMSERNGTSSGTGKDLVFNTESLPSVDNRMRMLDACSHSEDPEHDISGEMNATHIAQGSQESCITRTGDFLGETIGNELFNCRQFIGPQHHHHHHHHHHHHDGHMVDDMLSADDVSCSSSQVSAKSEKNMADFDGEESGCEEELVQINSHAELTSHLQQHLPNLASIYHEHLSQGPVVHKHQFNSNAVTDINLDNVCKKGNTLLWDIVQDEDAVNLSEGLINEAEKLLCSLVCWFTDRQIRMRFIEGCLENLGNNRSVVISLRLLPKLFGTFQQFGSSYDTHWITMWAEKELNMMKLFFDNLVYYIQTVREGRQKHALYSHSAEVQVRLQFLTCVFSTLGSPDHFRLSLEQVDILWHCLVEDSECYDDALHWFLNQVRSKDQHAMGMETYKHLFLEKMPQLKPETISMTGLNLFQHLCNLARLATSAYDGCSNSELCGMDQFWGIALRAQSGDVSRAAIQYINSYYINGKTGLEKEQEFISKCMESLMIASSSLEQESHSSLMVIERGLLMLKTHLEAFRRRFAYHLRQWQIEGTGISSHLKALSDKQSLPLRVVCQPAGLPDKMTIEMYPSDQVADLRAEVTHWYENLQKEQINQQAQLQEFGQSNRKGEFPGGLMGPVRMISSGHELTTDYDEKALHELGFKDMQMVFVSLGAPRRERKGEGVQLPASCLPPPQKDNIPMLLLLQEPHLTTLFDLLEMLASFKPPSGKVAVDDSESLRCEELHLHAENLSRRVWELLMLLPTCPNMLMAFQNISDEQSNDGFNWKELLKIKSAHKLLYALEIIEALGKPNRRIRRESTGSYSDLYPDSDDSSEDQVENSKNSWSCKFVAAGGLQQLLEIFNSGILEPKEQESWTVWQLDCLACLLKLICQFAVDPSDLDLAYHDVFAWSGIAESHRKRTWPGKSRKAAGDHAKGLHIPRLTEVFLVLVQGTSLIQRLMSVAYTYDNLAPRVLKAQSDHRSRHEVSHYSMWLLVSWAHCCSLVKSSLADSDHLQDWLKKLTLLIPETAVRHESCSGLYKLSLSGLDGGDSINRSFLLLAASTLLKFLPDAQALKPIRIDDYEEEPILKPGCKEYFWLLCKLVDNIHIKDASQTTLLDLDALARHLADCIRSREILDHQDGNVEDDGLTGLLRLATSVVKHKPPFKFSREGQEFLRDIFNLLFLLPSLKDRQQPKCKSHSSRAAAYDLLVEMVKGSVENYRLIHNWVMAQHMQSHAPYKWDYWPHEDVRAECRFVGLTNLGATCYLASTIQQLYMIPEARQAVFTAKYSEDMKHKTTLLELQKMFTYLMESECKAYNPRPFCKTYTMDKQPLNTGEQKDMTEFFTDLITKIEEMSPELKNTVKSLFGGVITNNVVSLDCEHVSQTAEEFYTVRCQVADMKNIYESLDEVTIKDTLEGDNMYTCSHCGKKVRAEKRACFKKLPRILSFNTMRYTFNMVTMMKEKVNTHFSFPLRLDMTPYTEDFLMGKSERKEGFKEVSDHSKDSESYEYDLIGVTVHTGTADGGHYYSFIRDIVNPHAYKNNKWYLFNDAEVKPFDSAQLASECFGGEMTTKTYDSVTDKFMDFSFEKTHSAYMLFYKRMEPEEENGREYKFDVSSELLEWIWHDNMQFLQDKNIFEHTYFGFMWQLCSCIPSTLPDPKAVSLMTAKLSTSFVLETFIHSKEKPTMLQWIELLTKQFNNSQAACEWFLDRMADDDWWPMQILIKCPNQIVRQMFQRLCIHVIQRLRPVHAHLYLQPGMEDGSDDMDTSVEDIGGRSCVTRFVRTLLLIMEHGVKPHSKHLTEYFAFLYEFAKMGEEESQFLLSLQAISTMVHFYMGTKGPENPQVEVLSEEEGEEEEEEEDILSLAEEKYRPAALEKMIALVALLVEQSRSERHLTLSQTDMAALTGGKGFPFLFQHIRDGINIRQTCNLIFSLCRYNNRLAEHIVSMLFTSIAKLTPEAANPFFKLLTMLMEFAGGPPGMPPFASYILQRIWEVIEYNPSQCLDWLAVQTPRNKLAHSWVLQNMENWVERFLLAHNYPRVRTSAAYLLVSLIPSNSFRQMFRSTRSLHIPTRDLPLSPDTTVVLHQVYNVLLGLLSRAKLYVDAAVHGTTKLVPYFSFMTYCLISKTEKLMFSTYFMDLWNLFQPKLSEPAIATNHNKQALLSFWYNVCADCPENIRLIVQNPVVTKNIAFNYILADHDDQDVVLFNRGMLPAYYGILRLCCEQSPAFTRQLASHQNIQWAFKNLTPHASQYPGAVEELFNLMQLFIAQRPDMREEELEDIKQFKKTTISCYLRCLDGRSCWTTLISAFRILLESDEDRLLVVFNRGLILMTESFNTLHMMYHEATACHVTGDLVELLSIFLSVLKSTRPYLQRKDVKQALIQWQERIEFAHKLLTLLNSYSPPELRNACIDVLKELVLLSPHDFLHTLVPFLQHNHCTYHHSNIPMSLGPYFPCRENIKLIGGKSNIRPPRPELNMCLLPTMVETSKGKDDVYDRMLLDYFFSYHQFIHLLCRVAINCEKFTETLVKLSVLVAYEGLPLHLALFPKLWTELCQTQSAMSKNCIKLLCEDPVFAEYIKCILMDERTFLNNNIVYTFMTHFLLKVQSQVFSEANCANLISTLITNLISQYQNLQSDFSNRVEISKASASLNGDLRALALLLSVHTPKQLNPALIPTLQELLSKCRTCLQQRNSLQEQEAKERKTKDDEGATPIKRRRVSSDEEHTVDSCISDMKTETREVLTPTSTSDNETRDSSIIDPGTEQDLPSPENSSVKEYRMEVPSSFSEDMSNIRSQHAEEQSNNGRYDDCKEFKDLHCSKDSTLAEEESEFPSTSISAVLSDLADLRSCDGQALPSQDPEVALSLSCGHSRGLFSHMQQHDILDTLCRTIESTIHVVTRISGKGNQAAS
In short: (§1)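 Labelled DUBs from HEK293T lysate were NeutrAvidin-enriched, digested with LysC and trypsin, and run by diaPASEF LC-MS/MS. Before that, each 495 µg sample in Tris/CHAPS/IGEPAL buffer with protease inhibitors was treated in triplicate with fragment at 200 µM or vehicle for 3 h, then with Biotin-Ahx-Ub-VS at 0.5 µM final for 1 h. Values are average log2 ratios of fragment over vehicle by unpaired t-test, based on global-median-normalised Spectronaut label-free quantities from proteins with ≥2 unique peptides.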

USP36 = target: T1, USP36 (UniProt Q9P275)
T1 sequence (whole entry): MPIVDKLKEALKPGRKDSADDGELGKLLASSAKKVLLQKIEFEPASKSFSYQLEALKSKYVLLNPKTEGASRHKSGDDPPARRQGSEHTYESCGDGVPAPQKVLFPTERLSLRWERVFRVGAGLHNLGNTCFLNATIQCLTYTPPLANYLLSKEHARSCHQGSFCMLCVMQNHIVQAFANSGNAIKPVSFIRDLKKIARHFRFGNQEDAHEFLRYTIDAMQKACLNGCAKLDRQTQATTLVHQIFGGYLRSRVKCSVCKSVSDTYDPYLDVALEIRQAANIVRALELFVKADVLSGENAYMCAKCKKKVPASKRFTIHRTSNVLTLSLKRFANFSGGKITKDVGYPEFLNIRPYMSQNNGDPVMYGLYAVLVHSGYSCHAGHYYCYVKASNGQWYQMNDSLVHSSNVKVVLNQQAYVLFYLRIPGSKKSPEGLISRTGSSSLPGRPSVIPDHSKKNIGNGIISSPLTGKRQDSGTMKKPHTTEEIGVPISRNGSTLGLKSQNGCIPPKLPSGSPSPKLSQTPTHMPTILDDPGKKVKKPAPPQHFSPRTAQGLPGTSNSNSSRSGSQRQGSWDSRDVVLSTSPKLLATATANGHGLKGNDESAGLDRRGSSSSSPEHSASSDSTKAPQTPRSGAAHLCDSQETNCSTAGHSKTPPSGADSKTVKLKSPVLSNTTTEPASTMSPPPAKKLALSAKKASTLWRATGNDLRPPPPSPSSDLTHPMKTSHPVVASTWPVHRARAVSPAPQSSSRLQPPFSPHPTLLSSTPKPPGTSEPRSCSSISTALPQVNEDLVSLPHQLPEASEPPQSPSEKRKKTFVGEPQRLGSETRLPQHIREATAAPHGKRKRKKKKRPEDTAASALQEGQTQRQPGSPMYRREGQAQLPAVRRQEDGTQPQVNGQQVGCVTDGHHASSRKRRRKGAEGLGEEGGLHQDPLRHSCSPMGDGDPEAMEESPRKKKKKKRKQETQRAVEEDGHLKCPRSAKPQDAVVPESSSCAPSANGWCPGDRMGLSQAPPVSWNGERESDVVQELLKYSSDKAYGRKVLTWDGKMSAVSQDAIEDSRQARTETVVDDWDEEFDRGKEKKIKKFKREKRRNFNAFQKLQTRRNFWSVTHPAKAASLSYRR
In short: as §1

USP38 = target: T2, USP38 (UniProt Q8NB14)
T2 sequence (whole entry): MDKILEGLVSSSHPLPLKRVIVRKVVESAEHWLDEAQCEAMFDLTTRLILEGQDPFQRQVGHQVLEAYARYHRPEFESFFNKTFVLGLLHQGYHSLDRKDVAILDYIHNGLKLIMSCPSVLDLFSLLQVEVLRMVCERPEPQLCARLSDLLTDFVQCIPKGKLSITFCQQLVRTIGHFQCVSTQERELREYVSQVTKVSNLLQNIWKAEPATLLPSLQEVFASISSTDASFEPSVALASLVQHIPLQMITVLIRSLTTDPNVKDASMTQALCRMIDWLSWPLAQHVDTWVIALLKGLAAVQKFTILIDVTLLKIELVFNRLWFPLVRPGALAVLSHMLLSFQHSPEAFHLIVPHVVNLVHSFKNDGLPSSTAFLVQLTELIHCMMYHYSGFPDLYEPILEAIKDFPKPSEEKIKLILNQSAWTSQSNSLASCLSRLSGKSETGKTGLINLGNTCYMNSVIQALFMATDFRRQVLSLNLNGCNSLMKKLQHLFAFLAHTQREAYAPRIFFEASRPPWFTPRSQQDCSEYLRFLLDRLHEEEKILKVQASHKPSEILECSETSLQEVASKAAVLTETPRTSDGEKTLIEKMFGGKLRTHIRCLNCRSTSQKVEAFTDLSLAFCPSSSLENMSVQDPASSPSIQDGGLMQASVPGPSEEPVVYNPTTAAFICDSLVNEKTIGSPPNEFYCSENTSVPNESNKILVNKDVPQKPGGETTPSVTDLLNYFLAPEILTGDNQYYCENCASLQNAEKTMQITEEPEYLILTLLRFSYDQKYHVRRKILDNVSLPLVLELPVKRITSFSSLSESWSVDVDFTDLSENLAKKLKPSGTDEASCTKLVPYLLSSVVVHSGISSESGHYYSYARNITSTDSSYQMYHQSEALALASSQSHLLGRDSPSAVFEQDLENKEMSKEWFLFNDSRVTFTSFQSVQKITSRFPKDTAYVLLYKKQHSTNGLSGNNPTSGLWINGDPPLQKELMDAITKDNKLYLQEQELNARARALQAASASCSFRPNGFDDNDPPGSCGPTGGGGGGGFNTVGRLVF
In short: as §1

USP39 = target: T3, USP39 (UniProt Q53GS9)
T3 sequence (whole entry): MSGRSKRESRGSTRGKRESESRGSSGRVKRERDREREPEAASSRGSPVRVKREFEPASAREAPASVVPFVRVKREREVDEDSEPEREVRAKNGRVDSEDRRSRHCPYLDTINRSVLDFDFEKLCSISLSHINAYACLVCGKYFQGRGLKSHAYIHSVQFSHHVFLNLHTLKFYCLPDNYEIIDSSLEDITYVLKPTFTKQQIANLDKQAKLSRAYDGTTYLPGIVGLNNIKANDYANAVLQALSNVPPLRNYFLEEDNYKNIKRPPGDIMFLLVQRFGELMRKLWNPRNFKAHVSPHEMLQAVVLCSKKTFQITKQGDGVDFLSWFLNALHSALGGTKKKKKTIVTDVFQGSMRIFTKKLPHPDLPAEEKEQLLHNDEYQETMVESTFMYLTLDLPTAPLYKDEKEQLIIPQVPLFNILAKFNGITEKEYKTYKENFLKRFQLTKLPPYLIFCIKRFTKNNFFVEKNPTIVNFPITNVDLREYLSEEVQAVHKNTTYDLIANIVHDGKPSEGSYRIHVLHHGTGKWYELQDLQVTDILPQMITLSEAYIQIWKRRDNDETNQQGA
In short: as §1

USP4 = target: T4, USP4 (UniProt Q13107)
T4 sequence (whole entry): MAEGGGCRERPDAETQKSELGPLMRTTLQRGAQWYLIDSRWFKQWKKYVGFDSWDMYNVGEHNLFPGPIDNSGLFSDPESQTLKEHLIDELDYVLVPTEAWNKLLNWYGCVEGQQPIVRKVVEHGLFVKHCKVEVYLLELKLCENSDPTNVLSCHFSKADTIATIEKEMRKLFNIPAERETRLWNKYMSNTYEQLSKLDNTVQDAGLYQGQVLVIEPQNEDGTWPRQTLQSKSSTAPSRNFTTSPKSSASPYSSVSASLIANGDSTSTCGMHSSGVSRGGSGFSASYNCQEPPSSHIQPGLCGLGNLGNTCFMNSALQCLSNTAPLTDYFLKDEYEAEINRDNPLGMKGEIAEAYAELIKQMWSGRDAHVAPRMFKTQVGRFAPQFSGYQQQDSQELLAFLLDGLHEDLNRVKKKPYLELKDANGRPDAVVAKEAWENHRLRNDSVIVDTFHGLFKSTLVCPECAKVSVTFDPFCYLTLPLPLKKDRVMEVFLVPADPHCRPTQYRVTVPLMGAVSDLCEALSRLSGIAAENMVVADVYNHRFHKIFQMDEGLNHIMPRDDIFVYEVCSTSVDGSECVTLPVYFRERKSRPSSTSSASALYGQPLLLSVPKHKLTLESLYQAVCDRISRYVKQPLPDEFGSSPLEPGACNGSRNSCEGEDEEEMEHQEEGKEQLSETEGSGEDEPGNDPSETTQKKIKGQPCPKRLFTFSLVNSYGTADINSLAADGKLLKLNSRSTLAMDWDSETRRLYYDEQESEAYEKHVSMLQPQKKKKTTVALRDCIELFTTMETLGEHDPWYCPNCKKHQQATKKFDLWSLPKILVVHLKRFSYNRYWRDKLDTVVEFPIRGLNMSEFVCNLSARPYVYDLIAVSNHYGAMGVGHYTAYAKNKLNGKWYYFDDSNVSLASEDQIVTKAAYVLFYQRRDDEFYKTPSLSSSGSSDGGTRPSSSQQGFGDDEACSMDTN
In short: as §1

Measured: log2 ratio of Biotin-Ahx-Ub-VS probe labelling

Cc1ccc(C(=O)NCCNC(=O)CCl)cc1
inactive: USP34 -0.0636 | USP36 0.0541 | USP38 -0.00607 | USP39 -0.0936 | USP4 -0.258
